According to PubChem BioAssay (NCI):
Compounds without any hit were thinned out: in the full panel of roughly 83,000, 20% have a hit.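 Step 1: grow cells in 96-well plates. Step 2: add test compound at a single concentration. Step 3: incubate 48 h. Step 4: record percent growth.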 Unmarked numbers belong to inactive results. Calls of active or inactive are those of the source. Rule for the calls: active = growth percent below 10; inactive = the rest.

Each compound was assayed on NCI-H322M lung (assay: NCI-60 one-dose screen, 48 h (100 = growth as untreated, 0 = no growth, -100 = all killed)). Conditions: 10 µM unless noted.

| SMILES | growth |
| --- | --- |
| N=C(N)c1ccc(-c2ccc(-c3ccco3)o2)cc1F | -10.4% (active) |
| N#Cc1ccc(-c2ccc(-c3cccs3)o2)cc1F | 83.3% |
| O=C(Nc1cccc(-n2ccc3c(NC(=O)c4ccccc4)nccc32)c1)c1ccc(Cl)c(Cl)c1 | -61.6% (active) |
| COc1ccc2nc3ccccc3c(NCc3ccc(C)cc3)c2c1 | 30.3% |
| COc1cc(OC)cc(-c2ccc(-c3ccc(C(=N)N)s3)s2)c1 | -86.7% (active) |
| COc1ccc(-c2cc(-c3cc4ccccc4oc3=O)n(-c3ccccc3)n2)cc1 | 78.1% |
| O=C1c2cccc3cccc(c23)C(=O)N1CCCCCCCCCCN1C(=O)c2cccc3cccc(c23)C1=O | 111% |
| O=C(CCCN1CCC(O)(c2ccc(Br)cc2)CC1)c1ccc(F)cc1 | 81.8% |
| O=C(c1ccc(OCCN2CCCCC2)cc1)c1c(-c2ccc(O)cc2)sc2cc(O)ccc12 | 114% |
| CCCCCc1c(C)[nH]c(/C=C2\N=C(c3ccc[nH]3)C=C2Oc2ccc(OC)cc2)c1C | -6.72% [100 µM] (active) |
| ClCCn1cnc2c(SCc3ccccc3Cl)ncnc21 | 40.4% |
| O=C(N/N=C/c1ccc([N+](=O)[O-])o1)c1ccc(O)cc1 | 65.6% |
| CCS(=O)(=O)Nc1cccc(Nc2c3cccc(C)c3nc3c(C)cccc23)c1OC | 49.1% |
| CCN(C(=O)CCl)C(C)(C)C(SSSC(c1ccc(Cl)cc1)C(C)(C)N(CC)C(=O)CCl)c1ccc(Cl)cc1 (stereo not given) | 87.7% |
| CCOC(=O)C(CCCCC(NC(C)=O)(C(=O)OCC)C(=O)OCC)(NC(C)=O)C(=O)OCC | 105% |
| COc1ccc(-n2nc(C(=O)Nc3ccc(F)cc3)nc2-c2cc(OC)c(OC)c(OC)c2)cc1 | 78.5% |
| ClC1=NC(Cl)C(Cl)=N/C1=N\c1ncn[nH]1 (stereo not given) | 89.2% |
| COc1cc2c(cc1OC)-c1cc(OC)c(OC)cc1C(CN(C)C)C2 (stereo not given) | 38.9% [100 µM] |
| Oc1ccc(-c2nnc3c4[nH]ccc4ncn23)cc1 | 98.2% |
| COc1ccc(/C=N/NC(N)=S)c(OC)n1 | 104% |
| CC(C)(C)c1cc(C[P+](c2ccccc2)(c2ccccc2)c2ccccc2)cc(C(C)(C)C)c1O | -9.5% (active) |
| FC(F)(F)c1cc(-c2nnc3n2N=C(Cl)CS3)cc(C(F)(F)F)c1 | 111% |

These compounds were tested on HOP-62 NSCLC in the same assay as above. Conditions: 10 µM unless noted.

| SMILES | growth |
| --- | --- |
| COC(=O)[C@@H](Cc1c[nH]c2ccccc12)NC(=O)/C=C/c1ccccc1 | 19% |
| NNc1ccc(S(N)(=O)=O)cc1 | 91.2% |
| COc1ccc(-c2ccc(-c3ccc(C(=N)N)s3)s2)cc1 | -81.6% (active) |
| O=P(O)(O)C(O)(Cc1cccnc1)P(=O)(O)O | 94.3% |
| O=C1OC(/C=C/c2ccccc2)=NC/1=C/c1ccccc1[N+](=O)[O-] | 91.4% |
| N/C(=N\O)c1ncc(-c2ccc(C(F)(F)F)cc2)c(NC2CCCCCC2)n1 | -74.2% [100 µM] (active) |
| Cc1cc(Nc2c3ccccc3nc3ccccc23)ccc1NS(C)(=O)=O | 36.9% |
| COC(=O)[C@H](Cc1cn(C)cn1)NC(=O)[C@H](CC(C)C)NC(=O)Nc1cc(C(F)(F)F)cc(C(F)(F)F)c1 | -100% [100 µM] (active) |
| N=C(N)c1ccc(-c2ccc(-c3cccs3)s2)cc1F | -96.2% (active) |
| O=C(Nc1cccc(Cl)c1)Nc1ccccc1Cl | 101% |
| CCCCCCCCCCCCCC | 98.2% |
| Cc1nn(-c2ccccc2)c2nc3c(nc12)C1=NCCN1C(c1ccc(Cl)cc1)N3 (stereo not given) | 87.7% |
| COc1cc(OC)c(C(=O)/C=C/c2cccc(OC(C)=O)c2)cc1CC=C(C)C | 114% |
| C[N+](C)(C)CCCCCCCCCC[N+](C)(C)C | 96.2% |
| Cc1cc2nc(CN)[nH]c2cc1C | 98.9% |
| CC(=O)C1CCC2C3CC(C)=C4CC(O)CCC4(C)C3CCC12C (stereo not given) | 124% |
| N=C(N)c1ccc(-c2ccc(-c3ccco3)o2)cc1F | 32.2% |
| N#Cc1ccc(-c2ccc(-c3cccs3)o2)cc1F | 35.7% |
| O=C(Nc1cccc(-n2ccc3c(NC(=O)c4ccccc4)nccc32)c1)c1ccc(Cl)c(Cl)c1 | -82.2% (active) |

| SMILES | growth |
| --- | --- |
| COc1ccc2nc3ccccc3c(NCc3ccc(C)cc3)c2c1 | 39% |
| COc1cc(OC)cc(-c2ccc(-c3ccc(C(=N)N)s3)s2)c1 | -88.1% (active) |
| COc1ccc(-c2cc(-c3cc4ccccc4oc3=O)n(-c3ccccc3)n2)cc1 | 55.4% |
| O=C1c2cccc3cccc(c23)C(=O)N1CCCCCCCCCCN1C(=O)c2cccc3cccc(c23)C1=O | 104% |
| O=C(CCCN1CCC(O)(c2ccc(Br)cc2)CC1)c1ccc(F)cc1 | 64.3% |
| O=C(c1ccc(OCCN2CCCCC2)cc1)c1c(-c2ccc(O)cc2)sc2cc(O)ccc12 | 89.2% |
| CCCCCc1c(C)[nH]c(/C=C2\N=C(c3ccc[nH]3)C=C2Oc2ccc(OC)cc2)c1C | -54.5% [100 µM] (active) |
| ClCCn1cnc2c(SCc3ccccc3Cl)ncnc21 | 64% |
| O=C(N/N=C/c1ccc([N+](=O)[O-])o1)c1ccc(O)cc1 | 30.3% |
| CCS(=O)(=O)Nc1cccc(Nc2c3cccc(C)c3nc3c(C)cccc23)c1OC | 8.84% (active) |
| CCN(C(=O)CCl)C(C)(C)C(SSSC(c1ccc(Cl)cc1)C(C)(C)N(CC)C(=O)CCl)c1ccc(Cl)cc1 (stereo not given) | 86.6% |
| CCOC(=O)C(CCCCC(NC(C)=O)(C(=O)OCC)C(=O)OCC)(NC(C)=O)C(=O)OCC | 102% |
| COc1ccc(-n2nc(C(=O)Nc3ccc(F)cc3)nc2-c2cc(OC)c(OC)c(OC)c2)cc1 | 87.8% |
| ClC1=NC(Cl)C(Cl)=N/C1=N\c1ncn[nH]1 (stereo not given) | 39.3% |
| COc1cc2c(cc1OC)-c1cc(OC)c(OC)cc1C(CN(C)C)C2 (stereo not given) | -57.2% [100 µM] (active) |
| Oc1ccc(-c2nnc3c4[nH]ccc4ncn23)cc1 | 100% |
| COc1ccc(/C=N/NC(N)=S)c(OC)n1 | 116% |
| CC(C)(C)c1cc(C[P+](c2ccccc2)(c2ccccc2)c2ccccc2)cc(C(C)(C)C)c1O | 8.73% (active) |
| FC(F)(F)c1cc(-c2nnc3n2N=C(Cl)CS3)cc(C(F)(F)F)c1 | 98.5% |
